# Bioassay records from PubChem BioAssay.
# Most compounds without a hit are left out; they make up all but 6% or so of the library.
# D1 ag: activates the human D1 dopamine receptor | HEK293 T-REx D1 cells, calcium flux, agonist mode | activation, % at 2 µM | actives 1% (n = 360,000) | AID 504660; in the data active means activation above about 30%
#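 Tetracycline-induced HEK293 TREx D1 cells, force-coupled to calcium signalling, were dye-loaded with a no-wash calcium kit. Compound was pin-added after a 10 s baseline. Fluorescence was read kinetically at 1 cycle/s for 180 s, with calcium rises flagged as agonism.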
# D3 ag: agonists of human D3 dopamine receptor | actives 0.58% (n = 410,000) | max activation, % | D3R DiscoveRx beta-arrestin cells, luminescence, 90 min | P35462; in the data active means max activation above about 30%
# Target sequence (P35462 whole entry, looked up): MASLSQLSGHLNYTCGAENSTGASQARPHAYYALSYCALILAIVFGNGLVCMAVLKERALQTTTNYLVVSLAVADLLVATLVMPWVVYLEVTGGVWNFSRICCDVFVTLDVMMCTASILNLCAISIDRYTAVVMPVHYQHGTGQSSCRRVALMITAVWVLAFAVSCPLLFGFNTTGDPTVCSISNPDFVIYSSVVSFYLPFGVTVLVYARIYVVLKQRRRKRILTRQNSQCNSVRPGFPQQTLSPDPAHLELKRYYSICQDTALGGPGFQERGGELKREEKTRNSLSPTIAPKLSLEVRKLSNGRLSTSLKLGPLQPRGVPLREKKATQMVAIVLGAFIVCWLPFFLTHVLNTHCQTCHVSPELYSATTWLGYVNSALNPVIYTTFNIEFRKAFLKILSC
#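 Cells at 1500/well, incubated overnight, then treated with pinned compounds (dopamine as control) for 90 min at 37 degrees C. DiscoveRx reagent added for 30 - 60 minutes at room temperature; luminescence read.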
# D3 antag: blocks the human D3 dopamine receptor; max response, negative = inhibition, %; D3R cells, DiscoveRx beta-arrestin luminescence, antagonist mode; active compounds read low; P35462; actives 2.5% (n = 360,000); in the data active means max response below about -50%; inconclusive means no clear call, values can overlap the other calls
#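 Cells expressing the human receptor were seeded at 1500 cells/well, incubated overnight at 37 degrees C in 5% CO2, then exposed to library compounds with dopamine controls for 90 minutes at 37 degrees C before luminescent detection.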
# D1 PAM: human D1 dopamine receptor positive modulation. AID 504651. actives 0.036% (n = 360,000). HEK293 TREx D1 cells, calcium flux, dopamine EC20 potentiation. potentiation, % at 10 µM. P21728; in the data active means potentiation above about 30%
# D1 antag: blocks dopamine activation of the human D1 receptor. HEK293 TREx D1 cells, calcium flux, dopamine EC80; active compounds read low. activity change, negative = inhibition, % at 10 µM. actives 3.2% (n = 360,000); in the data active means activity change below about -30%
#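 Antagonism measured as reduced calcium response to an EC80 dopamine addition following 180 s compound pre-read; cells were inducible HEK293 Trex D1 plated overnight at 30 C, read kinetically at 1 cycle/sec.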
# Numbers stand for hits; . = inactive; ? = inconclusive; / = no result shown.
SMILES,D1 ag,D3 ag,D3 antag,D1 PAM,D1 antag
Cc1ccc(NC(=O)CN2CCc3ccccc3C2)cc1F,.,.,-85,.,.
COc1ccc(N(C(=O)c2ccco2)S(=O)(=O)c2ccc(F)cc2)cc1,.,.,?,.,-58
O=C(N/N=C/c1cccc2cccnc12)c1ccccc1O,.,.,-53,.,.
O=C(NCCN1C(=O)S/C(=C\c2ccc(Cl)c([N+](=O)[O-])c2)C1=O)C1=COCCO1,.,.,-55,.,-57
O=C(Nc1ccccc1)c1cccc(N2C(=O)C3C4C=CC(C5CC45)C3C2=O)c1 (centres undefined),.,.,.,.,-38
COc1ccccc1CNC(=O)CCCc1nnc2n(CC(C)C)c(=O)c3sccc3n12,.,.,/,.,.
CCCNC(=O)C1=CC(c2ccc3c(c2)OCO3)=NS(=O)(=O)N1C,.,.,/,.,.
CCc1ccc(CN2CCN(C(=O)c3cccc(OC)c3OC)CC2)cc1,.,.,-57,.,.
N/C(=N\S(=O)(=O)c1cc(C(F)(F)F)cc(C(F)(F)F)c1)c1ccc(Cl)cc1,.,.,.,.,-77
CCOC(=O)c1c(NC(=S)NNS(=O)(=O)c2ccc(Br)cc2)sc2c1CCCCC2,.,.,.,.,-33
CN1CCN(c2ncnc3c2c(-c2ccccc2)cn3-c2ccc(F)cc2)CC1,.,.,-63,.,-42
C[C@H]1Cn2cnc(C(=O)Nc3ccccc3)c2C(=O)N1,/,.,.,/,/
Cc1cc(S(=O)(=O)N2CCCC(N(C)CCc3ccccn3)C2)c(C)cc1Cl (centres undefined),.,.,.,.,-54
COc1ccccc1Nc1nc(C)cs1,.,.,?,.,.
O=C(Nc1ccccc1Cl)C1CCN(c2nc3ccccc3nc2C(F)(F)F)CC1,.,.,/,.,.
Cc1[nH]c2ccccc2c1C(C#N)(C#N)C1C(=O)c2ccccc2C1=O,.,.,-89,.,.
COC(=O)c1ccc(CN2CCCC(CO)(Cc3ccccc3F)C2)cc1 (centres undefined),.,.,-88.0,.,.
COc1ccccc1N1CCN(c2ncnc3c2c(-c2ccccc2)cn3-c2cccc(C)c2)CC1,.,.,/,.,.
c1ccc(CCNCC2COc3ccccc3O2)cc1 (centres undefined),.,.,-85,.,.
CCOC(=O)C1=C(N)OC(C)=C(C#N)C1c1ccco1 (centres undefined),.,.,.,.,.
CCn1cc(S(=O)(=O)c2cccc(C)c2)c(=O)c2cc(F)c(N3CCCC(C)C3)cc21 (centres undefined),.,.,/,.,.
CCOC(=O)c1[nH]c2ccccc2c1NC(=O)c1ccc(OC)c(OC)c1,.,.,/,.,.
COc1ccc(CCNCC(O)COc2cccc(C)c2)cc1OC (centres undefined),/,.,/,/,/
Oc1c(Cl)cc(Cl)cc1C1=NNC(c2ccc(Cl)cc2)C1 (centres undefined),.,.,-64.0,.,.
CC(C)(C)c1ccc(-c2nc(SCCOc3ccc(Cl)cc3)n3[nH]c(=O)cc3n2)cc1,.,.,/,.,.
SMILES,D1 ag,D3 ag,D3 antag,D1 PAM,D1 antag
CCCN1C(=O)/C(=C\C=C2\N(CC)c3ccccc3C2(C)C)SC1=S,92,.,.,.,.
COc1cc(C)c(C)cc1S(=O)(=O)N1CCN(Cc2ccc3c(c2)OCO3)CC1,.,.,-54.5,.,.
Cc1ccccc1Cn1c(=O)n(CCCCC(=O)NCCc2ccccc2)c(=O)c2ccccc21,.,.,/,.,.
CCOC(=O)c1ccc(NC(=O)N2CCc3ccccc3C2)cc1,.,.,.,.,-39
Nc1c(N(CCC2=CCCCC2)C(=O)COc2ccc(F)cc2Cl)c(=O)[nH]c(=O)n1Cc1ccccc1,/,.,-91.5,/,/
O=C(NN=Cc1c[nH]c2ccccc12)NN=Cc1c[nH]c2ccccc12,/,.,.,/,/
CCc1ccc(OCc2ccc(C(=O)NCc3ccccn3)o2)cc1,.,.,-70,.,.
COC(=O)c1ccc(/C=C/C(=O)c2ccc(OC)cc2)cc1,.,.,.,.,-38
OC(COC(c1ccccc1)c1ccccc1)CN1CCc2ccccc2C1 (centres undefined),.,.,-54,.,.
CC(OC(=O)CCN=C1NS(=O)(=O)c2ccccc21)C(=O)Nc1ccccc1F (centres undefined),.,.,.,.,.
CC(C)n1cc(/C=C2\NC(=O)N(c3cccc(Cl)c3)C2=O)c2ccccc21,.,.,.,.,-68
CCOc1ccc(NC(=O)c2nn(C)c3c2COc2ccccc2-3)cc1,.,55,/,.,.
COc1ccc(SCc2cc(=O)c3cc(Cl)ccc3[nH]2)cc1,.,.,/,.,.
CCOC(=O)c1scc(-c2ccc(C)cc2)c1S(=O)(=O)N1CCN(c2ccccc2F)CC1,.,.,/,.,.
COc1ccc(C(c2nnnn2-c2ccc(OC)cc2)N2CCN(C/C=C/c3ccccc3)CC2)cc1 (centres undefined),/,.,-89.2,/,/
Cc1ccc(C(=O)Nc2ccc(Br)cc2)cc1S(=O)(=O)NCc1ccccc1,.,.,/,.,.
CCOC(=O)Cc1csc(NC(=O)c2ccc(Cl)s2)n1,.,.,.,.,.
COc1ccccc1NC(=O)CCn1nc(-c2ccccc2OC)c2c(C)cc(C)nc21,.,.,/,.,.
COc1cccc(CN2C(=O)c3ccccc3Sc3ccc(C(=O)N(C)Cc4ccccc4)cc32)c1,.,.,/,.,.
O=S(=O)(Nc1ncn[nH]1)c1ccc2ccccc2c1,.,.,.,.,.
Cc1oc(-c2ccccc2)nc1CNC(=O)Nc1ccccc1,.,.,/,.,.
Cc1ccccc1NC(=O)COC(=O)Cc1ccsc1,.,.,.,.,-31
COc1cccc(C(=O)NNC(=O)CCN2CCN(c3ccccc3)CC2)c1,/,.,?,/,/
O=C(Oc1ccc(Cl)c2cccnc12)c1ccco1,.,.,-138,.,.
Cc1ccc(S(=O)(=O)c2cc3cc(C(=O)Nc4ccc(C)cc4C)ccc3oc2=O)cc1,.,.,/,.,.
